Holding throughout (experiment): NCI-60 one-dose screen, 48 h (100 = growth as untreated, 0 = no growth, -100 = all killed)
Holding throughout (settings): 10 µM unless noted

Test [1] has as its system NCI-H23 lung.
The subject of test [2] is NCI-H226 lung.
Test [3] concerns NCI-H322M lung.
Test [4] relates to HOP-62 NSCLC.
The test system of test [5] is NCI-H460 lung.
Test [6] has as its system HOP-92 NSCLC.
In test [7] the test system is NCI-H522 lung.
In test [8] the test system is A549/ATCC NSCLC.
In test [9] the test system is 786-0 renal.
Test [10] relates to COLO 205 colon.

About 83,000 compounds went through this panel and 20% of them were active in at least one assay; those are over-represented in the sample as a whole.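 Percent growth is the endpoint: 0 to 100 indicates growth inhibition (40 means 60% inhibition), 0 means no net growth, and negative values indicate cell death.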 Values without a mark were called inactive. Activity calls are given as the source filed them. How the source made its calls: active means growth percent below 10; inactive means the rest.

`O=C(N/N=C/C=C\c1ccccc1)C(=O)N/N=C/C=C/c1ccccc1`: the growth in test [1] is 103%; in [2], 111%; in test [3], 123%; in test [4] it was 107%; in [5] it was 117%; in test [6], 115%. Further, the growth in [7] was 124%; in test [8], 109%; in test [9], 104%; in test [10], 122%.
Take `CCC(=O)OC1=CN2C(=NC(c3ccc(N)cc3)=CC2c2cc(OC)c(OC)c(OC)c2)S1` (stereo not given): the growth is 84.8% in test [1]; 75% in test [2]; 63% in [3]; 48.1% in test [4]; 16.7% in [5]; 48.4% in test [6]. Besides, the growth in [7] was 40.6%; in test [8], 39.2%; in test [9], 72.1%; in test [10], 47%.
`CC(C)(C)N1CCC1C(N)=O` (stereo not given): the growth in test [1] was 86%; in test [2] it was 118%; in [3], 125%; in test [4], 96.8%; in test [5], 104%; in [6] it was 100%. The growth in [7] is 172%; in test [8], 99%; in test [9], 29.6%; in test [10], 106%.
In the case of `COc1ccc(S(=O)(=O)n2ccc(-c3ccc4c(c3)CCC(C)(C)O4)n2)cc1OC`, the growth is 56.1% in test [1]; 59% in test [2]; 89.5% in [3]; 112% in test [4]; 69.6% in test [5]; 58.3% in test [6]. The growth is 65.8% in [7], 67.1% in test [8], 79.4% in test [9] and 87.1% in [10].
With `CCOC(=O)c1cn2c3c(cc(C)cc3c1=O)C(=O)/C(=C/c1ccccc1)C2`, the growth was 108% in test [1]; 94% in [2]; 96.9% in test [3]; 79.2% in test [4]; 104% in [5]; 57.1% in [6]. In addition, the growth was 75.8% in [7], 89.1% in test [8], 82.7% in test [9] and 93.4% in test [10].
Consider `CCCCN(CCCC)c1ccc(C(=N)c2ccc(N(CCCC)CCCC)cc2)cc1`, for which the growth was -77% (active) in test [1]; -90.7% (active) in test [2]; 11.9% in test [3]; -96.8% (active) in test [4]; -85.9% (active) in [5]; -83% (active) in test [6]. Moreover, the growth in [7] was -87% (active); in test [8], -86.6% (active); in test [9], -91.2% (active); in test [10], -96.2% (active).
In the case of `CC(C)(C)n1cc(-c2ccnc(NCCNS(=O)(=O)c3ccc(F)cc3)c2)c(-c2cccc(O)c2)n1`, the growth is 58.2% in test [1]; 50.4% in [2]; 72.3% in [3]; 78.9% in [4]; 29.8% in test [5]; 58.3% in [6]. In addition, the growth was 50.4% in [7], 47.5% in test [8], 26% in [9] and -2.98% (active) in test [10].
As for `Cc1cccc(/C=N/Nc2cc(C)c3cccc(C)c3n2)n1`, the growth is 94.3% in [1]; 86.9% in test [2]; 100% in test [3]; 110% in test [4]; 92.9% in [5]; 75.5% in test [6]. Also, the growth is 87% in test [7], 87.8% in test [8], 107% in [9] and 96.2% in [10].
As to `COc1ccc(C(=O)c2cc(OC)c3c(c2)OCO3)cc1O`, the growth in test [1] was 30.4%; in [2], 66.9%; in test [3], 51.4%; in test [4], 35.5%; in test [5], 8.5% (active); in test [6], 44.1%. Further, the growth in test [7] was -7.3% (active); in test [8] it was 24.5%; in test [9], 44%; in test [10], 84.9%.
`Fc1ccc(Nc2ncnc3ccc(-c4cnc5[nH]ccc5c4)cc23)cc1Cl`: the growth was 36.1% in [1]; 4.94% (active) in [2]; 19.2% in [3]; 29.1% in test [4]; -58.9% (active) in test [5]; -5.43% (active) in test [6]. Further, the growth in [7] was -33.3% (active); in test [8], -50.1% (active); in test [9] it was -44.1% (active); in test [10], 11%.
On to `O=C(Oc1ccccc1[N+](=O)[O-])C1CCCN1C(=O)OCc1ccccc1` (stereo not given), for which the growth in [1] is 95.1%; in [2], 99.8%; in test [3], 121%; in test [4], 111%; in test [5], 116%; in [6] it was 86.3%. The growth in [7] was 101%; in test [8] it was 98.5%; in test [9] it was 98.6%; in [10], 115%.
Regarding `CCCCCc1cc[n+](CC(=O)c2ccc([N+](=O)[O-])cc2)cc1`, the growth in [1] was 69.6%; in test [2] it was 96.5%; in test [3], 107%; in [4], 79.8%; in test [5] it was 49.6%; in [6], 51.7%. Further, the growth was 45.7% in test [7], 78.9% in test [8], 96.5% in test [9] and -5.18% (active) in test [10].
For the compound `CC(C)OC(=O)N1CCOCC1`, the growth was 98.1% in [1]; 101% in [2]; 106% in test [3]; 98.9% in test [4]; 107% in test [5]; 92.2% in test [6]. The growth was 95.9% in test [7], 103% in [8], 104% in test [9] and 101% in test [10].
With `COc1ccc(-c2cc3c(OC)c(OC)c(OC)cc3oc2=O)cc1`, the growth in [1] was 59.1%; in test [2], 83.1%; in [3], 77%; in test [4], 50.4%; in test [5], 13.8%; in test [6], 30.6%. Also, the growth in test [7] was -11.7% (active); in [8], 47.7%; in test [9] it was 57.2%; in test [10], 31.5%.

Values taken from PubChem BioAssay (NCI).
